# Screening data as filed in PubChem BioAssay.
# Sfp PPTase inh: Sfp phosphopantetheinyl transferase inhibition; Q9F4F7; Biochemical Sfp PPTase activity, qHTS; Potency, µM, for the others: largest response in the series, negative = inhibition, hits mostly inhibitors; actives 3.5% (n = 310,000); AID 1490;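 note: the enzyme is Sfp with the accession as filed and its product quenches rhodamine fluorescence; 0% = enzyme reaction without inhibitor and -100% = no enzyme wells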
#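 With Hepes-Na pH 7.6 buffer containing 10 mM MgCl2, Sfp (15 nM) modified BHQ-2-YbbR (12.5 uM) using rhodamine-CoA (5 uM). Two reads 30 minutes apart at 525/598 nm yielded each well's rate.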
# PLK1 PBD block: inhibitors of human PLK1 polo-box domain binding; P53350; Plk1 PBD binding of FITC phosphopeptide, fluorescence polarization; Potency, µM, for inactives: max response, negative = inhibition, most hits filed as inhibitors; actives 2.8% (n = 360,000); note: series mostly up to about 57 µM; % is set by controls: 0 for no effect and ±100 for the full control effect; nearly all actives have a fitted effect of over 65% in size
# Target sequence (P53350 whole entry, looked up, the tested form may be a part): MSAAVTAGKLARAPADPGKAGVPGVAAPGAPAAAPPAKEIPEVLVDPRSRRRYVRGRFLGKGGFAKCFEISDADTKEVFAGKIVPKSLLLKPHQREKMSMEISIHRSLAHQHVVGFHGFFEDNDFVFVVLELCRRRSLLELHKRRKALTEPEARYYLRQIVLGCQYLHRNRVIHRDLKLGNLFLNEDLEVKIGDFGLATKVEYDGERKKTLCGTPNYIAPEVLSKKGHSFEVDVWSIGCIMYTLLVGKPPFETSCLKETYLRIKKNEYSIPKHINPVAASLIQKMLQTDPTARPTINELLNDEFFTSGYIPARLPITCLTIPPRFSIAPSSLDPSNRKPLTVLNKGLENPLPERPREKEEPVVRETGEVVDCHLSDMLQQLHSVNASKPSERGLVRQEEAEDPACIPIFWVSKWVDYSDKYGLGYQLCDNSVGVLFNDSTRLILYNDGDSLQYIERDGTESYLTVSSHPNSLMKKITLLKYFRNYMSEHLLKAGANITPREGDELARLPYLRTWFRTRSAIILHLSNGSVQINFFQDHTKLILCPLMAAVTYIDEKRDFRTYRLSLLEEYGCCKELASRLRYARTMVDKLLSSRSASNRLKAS
# HP1b chromo inh: blocks HP1-beta chromodomain binding to methylated histone tails. AID 540317. P83916. Potency, µM (highest dose often 114 µM), for inactives: at the highest dose activity change, negative = inhibition, actives largely listed as inhibitors. actives 0.56% (n = 390,000). AlphaScreen HP1-beta / biotin-H3K9me3 peptide binding; note: nearly all actives have a fitted effect of over 70% in size
# Target sequence (P83916 whole entry, looked up): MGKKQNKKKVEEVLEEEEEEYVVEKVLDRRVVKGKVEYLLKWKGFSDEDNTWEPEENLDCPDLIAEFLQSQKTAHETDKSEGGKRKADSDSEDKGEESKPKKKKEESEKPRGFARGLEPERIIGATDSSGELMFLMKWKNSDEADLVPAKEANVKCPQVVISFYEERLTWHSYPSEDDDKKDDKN
#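 AlphaScreen: HP1-beta (50 nM) preformed 30 min with biotin-H3(1-18)K9me3 peptide (50 nM) in PBS pH 7.4, 0.01% Tween-20. Compound added for 30 min at RT, then streptavidin donor/nickel chelate acceptor beads (10 ug/mL) for 30 min.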
# G9a block: blocks human histone lysine methyltransferase G9a. Q96KQ7. G9a H3K9 monomethylation, AlphaScreen, 2 h. Potency, µM (top dose mostly 102 µM), without a hit: at the highest dose activity, negative = inhibition, actives largely listed as inhibitors. actives 8.8% (n = 350,000). AID 504332; note: % is set by controls: 0 for no effect and ±100 for the full control effect; nearly all actives have a fitted effect of over 75% in size
#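 Chemiluminescent proximity detection of H3K9 monomethylation, read after 10 min bead incubation in the dark. Reaction: 20 nM G9a, 500 nM biotin-H3K9 peptide, 20 uM SAM cofactor, 2 h, room temperature, following 15 min enzyme-compound preincubation.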
# JMJD2A Tudor inh: JMJD2A Tudor domain (human) inhibition; AlphaScreen JMJD2A-Tudor / H3K4me3 peptide binding; Potency, µM (series often up to 114 µM), inactives show top-dose activity change, negative = inhibition, usual class: inhibitors; actives 4.4% (n = 390,000); note: % is set by controls: 0 for no effect and ±100 for the full control effect; nearly all actives have a fitted effect of over 50% in size
# BAZ2B inh: blocks human BAZ2B; AlphaScreen BAZ2B-H3K14Ac peptide displacement; actives 4.4% (n = 360,000); Potency, µM (doses to about 114 µM), for the others: at the top dose activity change, negative = inhibition, actives largely listed as inhibitors; note: % is set by controls: 0 for no effect and ±100 for the full control effect; nearly all actives have a fitted effect of over 60% in size
#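 AlphaScreen luminescence quantifies BAZ2B engagement of H3K14Ac peptide; the protein and biotinylated peptide are both at 50 nM final, buffer PBS pH 7.4 with 0.01% Tween-20, all steps at room temperature.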
# * hit, by the source's call; u = inconclusive; x = not tested or not shown; [ ] = dose if it differs, or a comment. Most compounds without a hit are left out; they make up all but 12% or so of the library. Calls come from the whole dose curve; as a rule, active = well fitted curve in the direction sought with a large enough effect; inconclusive = small, poorly fitted or top-dose-only effect, or another doubt; inactive = no such curve, though single readings can be large; an effect the other way counts as inactive or inconclusive. Potency is the fitted concentration of half-maximal effect.
SMILES,Sfp PPTase inh,PLK1 PBD block,HP1b chromo inh,G9a block,JMJD2A Tudor inh,BAZ2B inh
CCc1ccc(Nc2n[n+](-c3ccccc3)c(-c3cccc(C)c3)s2)cc1,x,-19.8%,11.4%,7.6%[2.33 µM],79.4µM*,35.5µM*
CCC1=C2CC[C@H]3C(=O)N(CC)C(=O)[C@H]3[C@H]2[C@@]2(C)C(=NCC(=O)OC)OC(=O)N2C1=O,22.5%,x,x,x,x,x
O=C(NC1CC1)c1cccc(NC(=O)c2cn3ccccc3n2)c1,x,-11.1%,-4.7%,10.4%[2.33 µM],39.8µM*,3.8%
Cn1c(N)c(C(=O)CCl)c(=O)n(Cc2ccccc2)c1=O,25.0%,16.8µM*,38.7%,8.1%,-10.1%,-1.8%
C/C(=C\C(=O)c1ccc(C)cc1)Nc1cccc(O)c1,-0.7%,-4.4%,-20.6%,50.1µM*,u,50.1µM*
Cc1ccc(OCC(=O)N2CCN(C(=O)c3ccc([N+](=O)[O-])cc3)CC2)cc1,u,-9.3%,13.8%,50.1µM*,-6.6%,-7.0%
CCN(CC)CCNc1nc(-c2cccs2)c(CC(=O)O)s1,56.2µM*,-18.5%,u,8.91µM*,5.62µM*,20µM*
Cc1ccc2cc(CN(CC3CCCO3)C(=S)NCc3ccco3)c(=O)[nH]c2c1 (centres undefined),44.7µM*,-15.5%,u,u,-19.9%,-33.7%
CCc1c(C2(O)CCCCC2)[nH]c2ncccc12,x,4.6%,38.5%,3.7%[0.501 µM],-20.7%,4.3%
Clc1ccc(CN2CCC(CNc3ncnc4onc(-c5ccc(Cl)cc5)c34)CC2)cc1,x,x,13.5%,-9.4%[59 µM],u,u
Oc1[nH]c2ccccc2c1N=NC(=S)N1CCOCC1,-28.1%,u,-19.1%,31.6µM*,7.08µM*,22.4µM*
COc1ccc(N2C(=O)CC(N3CCC(c4nc5ccccc5[nH]4)CC3)C2=O)cc1 (centres undefined),-2.2%,-9.6%,57.5%,7.6%[12.7 µM],4.0%,10.0%
COc1cccc(OC)c1C(=O)Nc1nnc(C)s1,x,x,9.8%,u,-1.0%,-2.6%
COc1ccc(CNC(=O)c2cc(C)nc3c2c(C)nn3-c2cccc(Cl)c2C)cc1,x,x,15.4%,4.9%[59 µM],-13.9%,7.6%[57.1 µM]
COc1ccc(OC)c(NC(=O)CSc2nc(=O)n(CCN(C)C)c3c2CCC3)c1,x,x,18.2%,-42.6%[59 µM],-4.9%,-1.8%
CCCC[C@@H]1C[C@H]1C(NC(=O)c1ccccc1)c1ccccc1C(F)(F)F (some centres undefined),17.6%,x,x,x,x,x
C=C(C)C(=O)c1ccc2c(c1)OCO2,-18.9%,x,x,x,x,x
CCC1CCCCC1,13.2%,x,x,x,x,x
CN1/C(=C/C2CC(=O)N(c3ccc([N+](=O)[O-])cc3)C2=O)C(C)(C)c2ccccc21 (centres undefined),44.7µM*,-9.3%,-2.6%,u,u,u
CC(Oc1ccc(F)cc1)C(=O)Nc1cc(C(F)(F)F)ccc1-n1cncn1 (centres undefined),x,-4.8%,32.9%,56.2µM*,-0.7%,8.5%
COc1cc(/C=C(/C#N)C(=O)NC(C)c2ccccc2)cc(OC)c1O (centres undefined),-9.1%,34.4%,-16.5%,14.1µM*,-24.1%,u
O=C(NCC(c1ccc2c(c1)OCO2)N1CCN(c2ccccc2)CC1)C(=O)Nc1ccccc1 (centres undefined),x,x,18.4%[57 µM],7.8%[59 µM],-25.5%,-1.6%
COC(=O)[C@@]1(Cc2ccc(OC)cc2)[C@H]2c3cc(C(=O)N(C)C)n(Cc4ccsc4Br)c3C[C@H]2CN1C(=O)c1ccccc1,12.3%,x,x,x,x,x
COc1ccc(N=C(N)SCc2ccccn2)cc1,u,-11.9%,u,15.8µM*,50.1µM*,u
COC(=O)[C@@]1(Cc2ccc(OC)cc2)[C@H]2c3cc(C(=O)N(C)C)n(CCO)c3C[C@H]2CN1C(=O)c1ccccc1,21.5%,x,x,x,x,x
SMILES,Sfp PPTase inh,PLK1 PBD block,HP1b chromo inh,G9a block,JMJD2A Tudor inh,BAZ2B inh
CC1(C)CC2CC(C)(CN2Cc2cccc([N+](=O)[O-])c2)C1 (centres undefined),u,-2.4%,u,x,20µM*,u
COc1cc(C(=O)CCN2CCC(c3ccccc3)C2)cc(OC)c1OC (centres undefined),-17.4%,26.7µM*,23.8%,3.55µM*,-28.9%,-33.3%
Cc1[nH]c2ccc(-c3n[nH]c(=S)n3C)cc2c1C,-12.7%,-13.1%,u,3.98µM*,4.47µM*,u
NCC(=O)Nc1cccc(-c2nn3c(=O)cc(N4CCNCC4)nc3s2)c1,x,x,x,x,-21.1%,x
O=C(CCS(=O)(=O)c1ccccc1)N(CCCN1CCOCC1)c1nc2ccccc2s1,x,u,54.9%,39.8µM*,-4.1%,-17.0%
COc1ccc(Cl)cc1Nc1nc(-c2sc(NC(=O)c3ccco3)nc2C)cs1,u,-22.9%,-4.6%,u,u,u
CC1CN(C(=O)Nc2ccc(C(=O)NCc3ccccc3F)cc2)c2ccccc2S1 (centres undefined),x,x,28.4%,-26.4%[59 µM],-9.4%,-5.2%
Cn1c(=O)n(C)c2cc(S(=O)(=O)NCCc3ccccc3)ccc21,-3.8%,-3.7%,38.9%,1.9%[59 µM],0.3%,u
O=C(COc1ccc([N+](=O)[O-])cc1)Nn1cnnc1,2.8%,21.2µM*,-17.5%,u,-20.3%[11.4 µM],x
COc1ccc(N2C(=O)CC(Sc3nc(C)cc(C)c3C#N)C2=O)cc1 (centres undefined),-7.0%,-7.8%,10.5%,u,-4.3%,4.4%
Cc1ccc(/C=C(\C#N)C(=O)NC(C)c2ccccc2)o1 (centres undefined),-11.4%,2.8%,26.1%,-22.2%,-13.1%,-17.6%
CC(C)=CCc1c(O)cc(O)c2c(=O)c3c(CC=C(C)C)c(O)ccc3oc12,x,-13.8%,-22.9%,x,56.2µM*,x
Cc1ccc(NC(=O)CS(=O)CC(=O)N(c2ccc(C)cc2)C(C)C(=O)NC2CCCCC2)cc1 (centres undefined),-2.0%,-6.4%,41.1%,17.8µM*,-3.2%,16.0%
COc1ccccc1-n1c(SCC(=O)NC2CCS(=O)(=O)C2)nc2cc([N+](=O)[O-])ccc21 (centres undefined),10.7%,0.0%,-0.4%,18.8%[59 µM],-17.2%,-2.4%
COc1ccc(N2CCN(C(CNC(=O)C(=O)NC3CCCC3)c3ccco3)CC2)cc1 (centres undefined),x,-5.2%,19.8%,7.08µM*,-6.2%,-20.9%
CCOC(=O)c1cc2c(=O)n3ccccc3nc2n(Cc2ccco2)c1=NC(=O)c1ccc(OC)cc1,u,-8.0%,22.3%,-12.1%,9.3%,-8.1%
Cc1ccc(C(=O)N2CCCCCC2)cc1S(=O)(=O)Nc1ccccc1,4.7%,-5.3%,14.3%,x,-27.8%,-2.5%
COC(=O)c1cccc(NC(=S)Nc2cc(Cl)ccc2OC)c1,20µM*,u,u,x,-20.1%,-14.3%
CCCS(=O)(=O)N1CCN(CC2CC3C=CC2C3)CC1 (centres undefined),-26.0%,-15.9%,u,5.62µM*,-28.1%[11.4 µM],50.1µM*
COc1ccc(NC(=O)/C=C/c2ccco2)cn1,-88.0%,-23.5%,5.5%,44.7µM*,-18.2%[57.1 µM],u
COc1ccc(N2CCN(C(CNC(C)=O)c3ccco3)CC2)cc1 (centres undefined),13.9%,-5.6%,42.1%,u,-8.1%[11.4 µM],-35.6%
CCN(CC)c1ccc(S(=O)(=O)N2CCOCC2)cc1NC(=O)CSC(=S)N1CCCC1,25.1µM*,13.4µM*,6.9%,7.94µM*,u,-23.9%
CCn1c(-c2ccc3[nH]c(C)c(C)c3c2)n[nH]c1=S,-27.0%,-7.7%,-26.4%,2.82µM*,22.4µM*,u
CCOc1cc(-c2nccc3cc(OC)c(OC)cc23)cc(OCC)c1OCC,0.6%,-9.1%,66.4%,-2.0%[12.7 µM],-18.2%,-3.8%
